Screens from PubChem.
Rows were chosen to be rich in hits. Some 19% of all compounds tested hit in one or more screens of this group.
IL1B secr inh: qHTS for Inhibitors of Inflammasome Signaling: IL-1-beta AlphaLISA Primary Screen. THP-1 LPS/ATP IL-1B secretion, AlphaLISA, 16 h; stronger effect = lower value. activity change, % at 57.5 µM. hit rate 4.7% among 360,000. AID 743279, 2014; in the data active = activity change below about -50%; inconclusive = mostly about -30% to -49%; also: % is scaled to controls: 0 for no effect and ±100 for the full control effect
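THP-1 cells pretreated 1 hr with compounds (up to 57.5 uM final), then stimulated with LPS (250 ng/mL final) plus ATP (1.25 mM final); secreted IL-1B measured by AlphaLISA after 16 hr, decreased signal indicating inhibition.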
HepG2 viability: qHTS for Inhibitors of TGF-b: Cytotox Counterscreen. hit rate 0.76% among 410,000. HepG2 CAGA-GFP viability, ATP luminescence, 18 h. AID 588856, 2011. Potency, µM (highest dose often 46.1 µM), inactives show at the top dose activity change, negative = cytotoxicity, hits mostly cytotoxic; also: potency is read from the fitted curve at half-maximal effect
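HepG2 CAGA-GFP cells (1000/well, DMEM with 1% FBS) received compound, then TGF-beta at 500 pg/mL final, and were incubated 18 hours at 37 degrees C. Viability was read by CellTiter-Glo luminescence. Media-only wells were set as complete cell-killing and DMSO as no toxicity.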
TGFb SMAD3 inh: qHTS for Inhibitors of TGF-b; AID 588855, 2011; HepG2 CAGA-GFP TGF-b/SMAD3 reporter, GFP fluorescence, 18 h; TGF-beta stimulated, 500 pg/mL final; hit rate 1.2% among 410,000; Potency, µM (series often up to 46.1 µM), inactives show at the highest dose activity, negative = inhibition, actives largely listed as inhibitors; also: potency is read from the fitted curve at half-maximal effect; % is scaled to controls: 0 for no effect and ±100 for the full control effect; nearly all actives have a fitted effect of over 65% in size
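HEPG2 CAGA-GFP reporter cells (1000/well, DMEM with 1% FBS) received compounds, then recombinant TGF-beta at 500 pg/mL final for 18 hours at 37 degrees C. Per-cell GFP summed per well was normalised to unstimulated and stimulated DMSO controls before curve fitting.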
TDP1 cell CPT: qHTS for Inhibitors of human tyrosyl-DNA phosphodiesterase 1 (TDP1): qHTS in cells in presence of CPT | chicken DT40 Tdp1-/-;hTDP1 cells + 20 nM CPT, ATP luminescence, 48 h | Potency, µM (top dose mostly 46.2 µM), for inactives: at the top dose activity change, negative = growth inhibition, actives largely listed as inhibitors | hit rate 12% among 420,000 | AID 686979, 2013; also: potency is read from the fitted curve at half-maximal effect; % is scaled to controls: 0 for no effect and ±100 for the full control effect; nearly all actives have a fitted effect of over 55% in size
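Chicken DT40 Tdp1-/- cells complemented with human TDP1, 400 cells/well, exposed to compounds plus 20 nM camptothecin for at least 48 h at 37 C; viability read as ATP content by CellTiter-Glo luminescence.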
TDP1 inh: qHTS Assay for Inhibitors of Tyrosyl-DNA Phosphodiesterase (TDP1); recombinant TDP1, AlphaScreen DNA substrate cleavage; AID 485290, 2010; Potency, µM (top dose mostly 130 µM), for the others: top-dose activity change, negative = inhibition, actives largely listed as inhibitors; hit rate 0.28% among 350,000; also: potency is read from the fitted curve at half-maximal effect; % is scaled to controls: 0 for no effect and ±100 for the full control effect; nearly all actives have a fitted effect of over 40% in size
Target sequence (Q9NUW8 whole entry, looked up): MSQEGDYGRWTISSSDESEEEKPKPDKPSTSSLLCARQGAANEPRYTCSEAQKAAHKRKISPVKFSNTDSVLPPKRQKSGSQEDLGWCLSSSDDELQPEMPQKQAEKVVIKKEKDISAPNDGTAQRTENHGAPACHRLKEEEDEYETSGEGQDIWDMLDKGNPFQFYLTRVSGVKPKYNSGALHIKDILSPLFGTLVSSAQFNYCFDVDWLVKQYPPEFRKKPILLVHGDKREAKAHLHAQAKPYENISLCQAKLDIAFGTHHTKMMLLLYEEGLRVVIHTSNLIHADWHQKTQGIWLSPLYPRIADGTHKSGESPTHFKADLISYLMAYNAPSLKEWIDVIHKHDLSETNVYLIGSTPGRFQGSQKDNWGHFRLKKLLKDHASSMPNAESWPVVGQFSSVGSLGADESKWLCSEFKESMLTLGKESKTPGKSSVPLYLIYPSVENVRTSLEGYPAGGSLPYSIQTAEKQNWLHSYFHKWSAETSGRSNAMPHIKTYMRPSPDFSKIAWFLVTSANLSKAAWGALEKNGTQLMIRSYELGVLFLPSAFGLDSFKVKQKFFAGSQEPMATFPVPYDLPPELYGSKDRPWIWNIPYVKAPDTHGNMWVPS
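Recombinant E. coli-expressed Tdp1 (1 nM) preincubated with compound 15 min at RT, then 5'-biotin/3'-phosphotyrosine-FITC DNA substrate (15 nM) added for 5 min. AlphaScreen beads (10 ug/ml) added, 10 min RT; tyrosine-FITC cleavage read as signal loss.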
TDP1 cell noCPT: qHTS for Inhibitors of human tyrosyl-DNA phosphodiesterase 1 (TDP1): qHTS in cells in absence of CPT | Potency, µM (highest dose often 46.2 µM), inactives show at the top dose activity change, negative = growth inhibition, usual class: inhibitors | hit rate 15% among 420,000 | AID 686978, 2013 | DT40 Tdp1-/- hTDP1 cells, no CPT, ATP luminescence, 48 h; also: potency is read from the fitted curve at half-maximal effect; % is scaled to controls: 0 for no effect and ±100 for the full control effect; nearly all actives have a fitted effect of over 55% in size
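Growth kinetics read by CellTiter-Glo luminescence after ≥48 hr at 37 °C. Cells: DT40 Tdp1-/- stably carrying human TDP1, 400 per well, compound exposure in the absence of CPT (DMSO vehicle).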
* = called active by the depositor; i = inactive; ? = inconclusive; . = no result shown; [ ] = another dose, or the depositor's remark. Unless noted, calls follow the shape of the dose curve; as a rule, active = well fitted curve in the direction sought with a large enough effect; inconclusive = small, poorly fitted or top-dose-only effect, or another doubt; inactive = no such curve, though single readings can be large; an effect the other way counts as inactive or inconclusive.

SMILES	IL1B secr inh	HepG2 viability	TGFb SMAD3 inh	TDP1 cell CPT	TDP1 inh	TDP1 cell noCPT
O=C(Nc1cccc(OC(=O)c2ccc(Br)o2)c1)c1ccccc1	-14	-5%	1%	-2%	0%	7%
CC(C)c1c(C(=O)Nc2ccccc2)c(-c2ccccc2)c(-c2ccc(F)cc2)n1CC[C@@H](O)C[C@@H](O)CC(=O)O	.	.	.	?	0%	15µM*
COc1ccc2oc(=O)c(C(=O)Nc3ccc(C(=O)O)cc3)cc2c1	.	5%	8%	5%	-1%[12.3 µM]	5%
CC1CC=CC2C1C(=O)N(Cc1ccccc1)C2c1ccc(Br)cc1F (stereo not given)	.	-4%	-19%	.	-3%	.
Cc1cc(C(=O)COc2ccccc2[N+](=O)[O-])c(C)n1C1CC1	2	-1%	-10%	23µM*	9%	?
Nc1cccc2cccnc12	.	-38%	-13%	1.8µM*	.	5.6µM*
COc1ccc(C(=O)Cn2c(NCCCO)nc3ccccc32)cc1	?	-7%	-2%	?	.	?
O=C(NCc1ccccc1Cl)c1cccc(C(F)(F)F)c1	-80*	2%	8%	3%	2%	-14%
CCn1nc(C)cc1C(=O)NC1CC(C)(C)Cc2c1cnn2-c1cccc(F)c1 (stereo not given)	i	0%	1%	21µM*	4%[56.1 µM]	16µM*
COc1ccc(OC)c(NC(=O)CN(C)S(=O)(=O)c2ccc3[nH]c4c(c3c2)CCCC4)c1	.	-32%	?	18µM*	9%	21µM*
COc1ccccc1C(=O)NC1(C(F)(F)F)C(=O)Nc2c1c(=O)[nH]c(=O)n2-c1ccccc1 (stereo not given)	.	-27%	-3%	-1%	-2%	-6%
COc1cccc2c(SCC(=O)N/N=C/c3ccc(O)cc3O)cc(C)nc12	-88*	-10%	-11%	?	9%	10µM*
COc1ccc(C(=O)/C=C/c2ccc(OC)c(COc3ccc(F)cc3)c2)cc1	-93*	-27%	-17%	?	1%	?
CCCCCCCCCCCC[N+](C)(C)Cc1ccccc1	.	.	.	1.5µM*	.	1.7µM*
Cc1ccc(S(=O)(=O)N(C)C[C@H]2Oc3cc(C#CC4CCCC4)ccc3S(=O)(=O)N([C@H](C)CO)C[C@H]2C)cc1	-2	-31%	?	18µM*	.	18µM*
CCCSc1ncc(Cl)c(C(=O)NCc2ccc(C)cc2)n1	.	-7%	.	-28%	-1%	-27%
CCN(CC)c1ccc(NC(=O)c2ccco2)c(C)c1	-11	-2%	1%	?	-2%	?
CC(C)C[C@@H](CNCC(=O)[C@H](C)NC(=O)c1[nH]cnc1C(=O)N[C@@H](C)CN)NC(=O)c1nc[nH]c1C(=O)N[C@@H](CC(=O)O)C(=O)O	17	13%	-3%	1%	.	-6%
CCOc1cc(C)c(-c2onc(C(F)(F)F)c2-c2csc(C)n2)c(O)c1	-55*	-92%	?	?	4%	?
COC(=O)[C@]1(C)CCC[C@@]2(C)C3CC[C@@]4(C)C[C@]3(CCC21)CC(=O)N4Cc1ccc(OC)cc1 (stereo not given in full)	?	-29%	?	12µM*	1%	6.5µM*
CCCCOc1ccc(S(=O)(=O)Nc2cc(OC)ccc2OC)cc1	-75*	-54%	?	?	2%	16µM*
O=C(CSc1nnc(-c2cccs2)o1)Oc1ccccc1Cl	.	1%	41%	-15%	9%	-1%
COc1ccccc1S(=O)(=O)N(C)C[C@@H]1Oc2ncc(-c3ccc(C)cc3)cc2C(=O)N([C@H](C)CO)C[C@@H]1C	-13	-6%	-2%	?	.	16µM*
COc1cc(C2C(C#N)=C(N)N(N(C)C)C3=C2C(=O)CC(C)(C)C3)cc(OC)c1OC (stereo not given)	24	0%	66%	18%	.	-1%
Cc1ccc(-c2cc(C(=O)Nc3ccc(S(=O)(=O)N4CC(C)OC(C)C4)cc3)[nH]n2)c(O)c1 (stereo not given)	-22	-14%	-28%	16µM*	0%	?
SMILES	IL1B secr inh	HepG2 viability	TGFb SMAD3 inh	TDP1 cell CPT	TDP1 inh	TDP1 cell noCPT
COc1cc(OC)c(NC(=O)NCCn2nnc3cc(S(=O)(=O)N(C)C)ccc32)cc1Cl	.	-5%	2%	-2%	6%	-19%
CCOc1ccc(Br)cc1CC(=O)O	-6	0%	8%	5%	.	-16%
O=C(N/N=C/c1ccccn1)c1cc(C2CC2)nc2ccccc12	-102*	-1%	-3%	23µM*	8%	?
CCCCOc1ccc(C(=O)N/C(=C\c2ccc(Br)cc2)C(=O)NC2CCCCC2)cc1	.	-1%	0%	5.2µM*	-6%[12.3 µM]	?
CC(NC(=O)C(NS(=O)(=O)c1cccc2nsnc12)C(C)C)c1ccccc1 (stereo not given)	5	-22%	-1%	7%	.	1%
CCOc1ccc2c(c1)[N+](C)(C)C(C)(C)C=C2C	-55*	-9%	-3%	5.8µM*	1%	15µM*
CS(=O)(=O)c1ccc(Cl)c(NC(=O)CCc2ccccc2)c1	14	3%	-27%	9%	0%	-9%
COc1ccccc1CNC(=O)C(=O)NCC(c1ccc2c(c1)OCO2)N1CCOCC1 (stereo not given)	.	-7%	-21%	?	-1%	?
CCC(=O)c1ccc2c(c1)N(CCCN(C)C)c1ccccc1S2	?	16µM*	?	?	-7%[56.1 µM]	21µM*
Cc1ccc(C(=O)NC(=S)NNC(=O)c2cccc([N+](=O)[O-])c2)cc1	34	-15%	-3%	?	.	?
COc1ccc(S(=O)(=O)NCc2ccc(C(=O)NCc3ccccc3)cc2)cc1	.	-23%	-12%	-18%	5%	-9%
O=C(COC(=O)Cc1ccc(Br)cc1)NC1CC1	1	2%	9%	4%	0%	-1%
COc1ccc(-c2nc3scc(CCNS(=O)(=O)c4ccc(NC(C)=O)cc4)n3n2)cc1	.	-3%	-13%	?	0%	?
Cc1ccc2c(CN3CCN(C(=O)c4ccc(Br)cc4)CC3)cc(=O)oc2c1	.	-26%	?	21µM*	5%	?
